Common to all, as to experiment: NCI-60 one-dose screen, 48 h (100 = growth as untreated, 0 = no growth, -100 = all killed)
Holding throughout (conditions): 10 µM unless noted

The test system of test [1] is SK-MEL-2 melanoma.
Test [2] concerns EKVX NSCLC.
For test [3], the system named is SN12C renal.
For test [4], the system named is UO-31 renal.
Test [5] relates to TK-10 renal.
Test [6] concerns ACHN renal.
Test [7] has as its system CAKI-1 renal.
For test [8], the system named is A498 renal.
The test system of test [9] is CCRF-CEM leukemia.
Test [10] concerns MOLT-4 leukemia.

This is part of a sample that, as a whole, favours compounds with a hit. Of some 83,000 tested, about 20% had one in any assay.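 Assay: single dose, 48 h. Readout: percent growth (0 = no net growth; negative = cell death). Active: <10.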 Unmarked numbers belong to inactive results. Calls of active or inactive are those of the source.

As for `CCc1ccc(CCC(=O)Nc2ncc(Cc3cc(Cl)ccc3Cl)s2)o1`, the growth in [1] was 45.5%; in test [2], 42.9%; in test [3] it was 31.9%; in test [4], 33.4%; in test [5], 51%; in test [6] it was 33.9%. Further, the growth in test [7] was 23.9%; in test [8], -0.625% (active); in test [9], 10.4%; in [10], 14.7%.
Consider `CN(CCCNC(=O)CCOCCOCCOCCNC(=O)Cc1ccc2ccc3cccc4ccc1c2c34)CCCNc1cc(-c2ccc3ccccc3c2)nc2ccccc12`, for which the growth in test [1] was -70.4% (active); in test [2] it was -65.8% (active); in [3], -75.3% (active); in test [4], -73.4% (active); in test [5] it was -84.2% (active); in test [6], -78.8% (active). Also, the growth in [7] is -82.4% (active); in test [8] it was -86.6% (active); in [9] it was -78.6% (active); in [10], -83.7% (active).
As to `COC(=O)c1nc(-c2ccccc2)oc1S(=O)(=O)NCC(c1ccc(Cl)cc1)N1CCOCC1` (stereo not given), the growth in test [1] was 80.9%; in test [2], 96.7%; in [3], 81.2%; in test [4] it was 60%; in test [5], 62.3%; in test [6] it was 64.7%. Moreover, the growth in test [7] was 71.2%; in [8], 90.4%; in test [9] it was -21% (active); in test [10], 7.96% (active).
Regarding `O=c1cc(-c2ccccc2)[nH]c2ncc(-c3ccc(F)cc3)n12`, the growth is 74.2% in [1]; 87.8% in [2]; 88.5% in test [3]; 69.2% in [4]; 105% in [5]; 88.3% in test [6]. The growth is 48.1% in test [7], 59% in [8], 56.3% in [9] and 39.9% in [10].
As for `Cc1ccccc1Nc1cc(O)c2c(=O)cc(-c3ccccc3)oc2c1`, the growth in test [1] is 65.7%; in test [2], 35.5%; in test [3], 31.8%; in test [4], 42.3%; in test [5], 110%; in [6] it was 34.5%. The growth was 39% in test [7], 31.3% in [8], 29.5% in test [9] and 25.8% in [10].
`Fc1ccc(Cn2cc(CSc3nc4ccccc4o3)nn2)cc1`: the growth was 99.1% in [1]; 108% in [2]; 96.5% in test [3]; 83.6% in test [4]; 95.7% in test [5]; 102% in test [6]. Besides, the growth in test [7] is 91.3%; in test [8], 98%; in test [9], 100%; in test [10], 92.7%.
For `CC(=O)/C(=C/c1ccc([N+](=O)[O-])cc1)C(=O)c1ccccc1`, the growth in test [1] was 89.4%; in test [2], 101%; in test [3] it was 91.6%; in test [4], 69.1%; in [5] it was 87.8%; in [6], 83.8%. For the same compound, the growth is 96.3% in test [7], 112% in [8], 33.7% in test [9] and 21.4% in test [10].
Take `C=C(CNCCc1ccc(O)cc1)[C@@H]1CC[C@]2(CO)CC[C@]3(C)[C@H](CC[C@@H]4[C@@]5(C)CCC(=O)C(C)(C)[C@@H]5CC[C@]43C)[C@@H]12`: the growth in test [1] was 37.5%; in [2], 80%; in [3], 24.5%; in [4], 27.1%; in test [5], 67.4%; in test [6], 12.6%. Further, the growth in [7] was 58.2%; in test [8] it was 84.1%; in test [9], -9.98% (active); in [10] it was 1.2% (active).
Consider `CCSc1oc(C)nc1[P+](c1ccccc1)(c1ccccc1)c1ccccc1`, for which the growth in test [1] is 50%; in test [2], 25.9%; in test [3], 27.7%; in [4], 82.3%; in [5], 48.1%; in test [6], 83.4%. The growth in test [7] is 70.6%; in [8], 19.3%; in [9], 37.7%; in [10] it was 38.4%.
As for `CCOC(=O)/C=C1\S/C(=N\Nc2cc(=O)[nH]c3ccccc23)N(c2ccccc2)C1=O`, the growth in [1] was 110%; in test [2] it was 104%; in test [3], 98.9%; in [4], 77.6%; in test [5] it was 117%; in test [6], 102%. For the same compound, the growth was 92.8% in test [7], 125% in [8], 101% in test [9] and 103% in test [10].
With `O=c1c2ccccc2c(=O)c2c1sc1c(=O)c3ccc(O)cc3c(=O)c12`, the growth was -60.2% (active) in test [1]; -57.7% (active) in test [2]; -88.2% (active) in test [3]; -52% (active) in [4]; -95.4% (active) in test [5]; -77.3% (active) in test [6]. The growth is -68.5% (active) in [7], -98.3% (active) in test [8], -23.3% (active) in test [9] and -40.1% (active) in test [10].
With `O=C1Nc2ccccc2C1(c1c[nH]c2ccccc12)c1c[nH]c2ccccc12`, the growth in [1] is 87.7%; in test [2], 23.3%; in test [3], 1.17% (active); in test [4], 33.6%; in [5] it was -10.1% (active); in [6] it was 1.55% (active). The growth in [7] was 44%; in test [8] it was 49.3%; in test [9], 65%; in [10], 46.7%.
Regarding `Nc1[nH]n2cc(-c3ccc(F)cc3)nc2c1N=Nc1ccc(S(N)(=O)=O)cc1`, the growth in test [1] is 70.1%; in [2] it was 108%; in [3], 68.9%; in test [4], 58.3%; in test [5], 83.8%; in test [6], 52.3%. Also, the growth in test [7] was 47.4%; in test [8], 40.1%; in test [9], 66.6%; in [10] it was 85.8%.
As to `COc1ccc(Oc2nc(Nc3ccc(N4CCOCC4)cc3)ncc2NC(=O)Nc2cc(OC)cc(OC)c2)cc1`, the growth in test [1] was 17.8%; in [2], 73.1%; in [3], -12.7% (active); in test [4], 47.8%; in test [5], 28.4%; in test [6], 17.4%. The growth in test [7] is 16.3%; in test [8], 9.34% (active); in test [9] it was 65%; in test [10], 36.8%.
`COc1ccc(NC(=O)Nc2ccc(OCCCCCC(=O)NO)cc2)cc1`: the growth in [1] was 79.9%; in test [2], 121%; in test [3], 97%; in test [4], 87.4%; in [5], 89.3%; in [6] it was 107%. Moreover, the growth in test [7] is 93.5%; in [8] it was 85.2%; in [9], 85.6%; in [10], 85.6%.
Regarding `CN(C)S(=O)(=O)Oc1ccc(-c2sc3cc(OS(=O)(=O)N(C)C)ccc3c2C(=O)c2ccc(OCCN3CCCCC3)cc2)cc1`, the growth in test [1] was 75.5%; in [2], 68.9%; in [3] it was 87.1%; in test [4] it was 43.6%; in test [5], 79%; in test [6] it was 32.3%. Also, the growth was 73.4% in [7], 85.2% in [8], 18.8% in test [9] and 36.6% in test [10].
On to `O=C1C(Nc2ccccn2)=C(I)C(=O)c2ncccc21`, for which the growth was -53.7% (active) in test [1]; -7.46% (active) in test [2]; -70.8% (active) in test [3]; -97.7% (active) in test [4]; -21.4% (active) in [5]; -36.1% (active) in [6]. Moreover, the growth is 5.77% (active) in [7], 68.2% in test [8], 3.29% (active) in test [9] and -25.4% (active) in test [10].
As for `CCN1CCN(c2cc(C)nc(N(CCNc3ccnc4cc(Cl)ccc34)Cc3ccc4c(c3)OCO4)n2)CC1`, the growth in test [1] is -82.8% (active); in test [2], 22.2%; in test [3] it was 74.4%; in test [4], -30.6% (active); in test [5], -48% (active); in test [6], 0.724% (active). The growth in [7] is 53.6%; in test [8] it was -1.76% (active); in [9], -18.5% (active); in test [10], -34.1% (active).
Regarding `COc1cccc(/C=C/C(=O)c2cccc(Nc3nc(Nc4ccccc4)nc(Nc4ccccc4)n3)c2)c1`, the growth in test [1] is 57.9%; in test [2], 78.6%; in test [3], 106%; in test [4] it was 56.9%; in test [5] it was 77.5%; in test [6] it was 86%. Also, the growth was 84.4% in test [7], 94.7% in [8], 43.8% in [9] and 58.8% in test [10].
Regarding `C[C@H](CCCC(=O)NCC#CCN1CCN(C)CC1)[C@H]1CC[C@H]2[C@@H]3CC[C@@H]4CC(=O)CC[C@]4(C)[C@H]3CC[C@]12C`, the growth in test [1] was 103%; in test [2], 93.5%; in [3], 86%; in test [4] it was 64.5%; in [5], 99%; in [6], 105%. Further, the growth is 108% in [7], 75.4% in test [8], 81.2% in [9] and 84.3% in [10].
Turning to `NC(=O)c1c(NC(=O)c2cccc(C(F)(F)F)c2)sc2c1CCC(=O)C2`, the growth in [1] is -18.5% (active); in [2] it was 9.15% (active); in test [3] it was 3.64% (active); in test [4], -95.9% (active); in test [5] it was 5.23% (active); in test [6] it was -93.4% (active). Further, the growth in [7] was -55% (active); in test [8], 53.2%; in test [9], 0.959% (active); in test [10], -18.1% (active).
In the case of `Cc1ccc(CNc2ccc3nc(CCC(C)C)[nH]c3c2)cc1`, the growth is 107% in test [1]; 96% in [2]; 85.9% in [3]; 68.6% in test [4]; 113% in test [5]; 99.3% in test [6]. Further, the growth in test [7] was 89.1%; in test [8], 97.1%; in test [9], 93.7%; in test [10], 81.4%.
As for `CCN(CC)CCN1C(=O)c2cccc3c(/C=C/CN4C(=O)c5cccc6cccc(c56)C4=O)ccc(c23)C1=O`, the growth in test [1] was 108%; in test [2], 106%; in test [3], 96.1%; in test [4], 82%; in test [5] it was 129%; in [6], 96.8%. Moreover, the growth in test [7] was 89%; in test [8] it was 77.7%; in test [9], 25.4%; in test [10], 62.8%.
Turning to `CCN1C(=O)N(CC)C2C1NN=c1s/c(=C\c3ccc[nH]3)c(=O)n12` (stereo not given), the growth in [1] was 23.4%; in [2] it was 47.4%; in [3], 39.2%; in test [4] it was 39.2%; in test [5], 61.6%; in [6], 42.3%. Besides, the growth is 27.5% in test [7], -4.45% (active) in test [8], 4.06% (active) in test [9] and 20.4% in test [10].

For the origin of these results see PubChem BioAssay (NCI).
